# Test results reported in PubChem BioAssay AID602179 (National Center for Advancing Translational Sciences (NCATS), 2012).
# The whole screen tested about 390,000 compounds, of which about 360 (0.092%) were called active. Calls come from the whole dose curve; as a rule, active = well fitted inhibition curve with a large enough effect; inconclusive = small, poorly fitted or top-dose-only effect; inactive = no such curve, though single readings can be large or run the other way. Many of the other results were omitted from the sample, so actives are more common in it than they were.
# Target: Isocitrate dehydrogenase [NADP] cytoplasmic (Homo sapiens) (UniProt O75874)
# Assay: qHTS for Inhibitors of mutant isocitrate dehydrogenase 1 (IDH1): qHTS; note: nearly all actives have a fitted effect of over 65% in size
# Conditions: IDH1-R132H enzyme, NADPH consumption, diaphorase/resazurin fluorescence; series mostly up to 76.6 µM; activity change, negative = inhibition: at the top concentration
# Text: Unbiased genomic sequencing for 22 glioma genomes found recurrent mutation of isocitrate dehydrogenase 1 (IDH1) on chromosome 2q33-a gene encoding the cytosolic isoform of IIDH1associated with the tricarboxylic acid cycle (TCA) that catalyzes the oxidative decarboxylation of isocitrate, yielding alpha-ketoglutarate and CO2 via NADP+ to NADPH conversion. Subsequent studies confirmed the recurrent IDH mutations in up to 70% of secondary gliomas and in 10% of AML cases. […] This in effect defines IDH1 as an oncogene, and provides an extraordinary opportunity to discover chemical probes against mutant IDH1 that may translate into much needed new therapies for glioma and AML patients. […] NIH Chemical Genomics Center [NCGC] NIH Molecular Libraries Probe Centers Network [MLPCN] MLPCN Grant: DA032129 Assay Submitter (PI): Lenny Dang, Agios Pharmaceuticals
# IDH1-R132H (0.5 ug/mL) was dispensed into black, solid-bottom 1536-well plates at 3 uL/well in 20 mM Tris-HCl (pH 7.5), 150 mM NaCl, 10 mM MgCl2, 4 mM beta-ME, and 0.05% protease-free BSA. Then, 23 nL of compounds or DMSO were delivered to each well using a pin tool. A pre-read was run on the Viewlux to identify fluorescent compounds (540 nm excitation filter, 598 nm emission filter, bodipy mirror and 2 second exposure). After 30 minutes of incubation with compound, 3 uL of substrate mix were dispensed (0.016 mM NADPH, 2 mM alpha-KG, 20 mM Tris-HCl (pH 7.5), 150 mM NaCl, 10 mM MgCl2, and 0.05% protease-free BSA). Plates were spun for 1 min at 1000xg and incubated at room temperature for 80 min. Then 1.5 uL of each detection reagent component for the coupling system were added (0.12 mg/mL diaphorase and 0.072 mM resazurin, each in 20 mM Tris-HCl (pH 7.5), 150 mM NaCl, 10 mM MgCl2, and 0.05% protease-free BSA ) The protein, substrate and two detection components were maintained at 4 °C throughout the screen. Additionally, the substrate and resazurin reagents were protected from light. The plates were measured on an Envision plate reader for fluorescence signal using a 540 nm excitation filter and 590 nm emission filter with 10 flashes. 1x and 0x (no-enzyme) IDH1-R132H enzyme control were used to normalize %Activity of identified inhibitors; 0x enzyme values corresponded to 100% Activity (full inhibition), while 1x IDH1-R132H enzyme values were used to normalize 0%Activity (no inhibition). Concentration-response curves were fitted to the signals arising from the resulting fluorescence. The concentration-effect curves were then classified based on curve quality (r2), response magnitude and degree of measured activity, and compounds were subsequently categorized based on their curve class. […] Keywords: isocitrate dehydrogenase, IDH1, IDH1-R132H, MLSMR, MLPCN, NIH Roadmap, qHTS, NCGC
# % is set by controls: 0 for no effect and ±100 for the full control effect; potency is the fitted concentration of half-maximal effect.
# Sequence of Isocitrate dehydrogenase [NADP] cytoplasmic (Homo sapiens) (O75874 whole entry R132H, change not shown): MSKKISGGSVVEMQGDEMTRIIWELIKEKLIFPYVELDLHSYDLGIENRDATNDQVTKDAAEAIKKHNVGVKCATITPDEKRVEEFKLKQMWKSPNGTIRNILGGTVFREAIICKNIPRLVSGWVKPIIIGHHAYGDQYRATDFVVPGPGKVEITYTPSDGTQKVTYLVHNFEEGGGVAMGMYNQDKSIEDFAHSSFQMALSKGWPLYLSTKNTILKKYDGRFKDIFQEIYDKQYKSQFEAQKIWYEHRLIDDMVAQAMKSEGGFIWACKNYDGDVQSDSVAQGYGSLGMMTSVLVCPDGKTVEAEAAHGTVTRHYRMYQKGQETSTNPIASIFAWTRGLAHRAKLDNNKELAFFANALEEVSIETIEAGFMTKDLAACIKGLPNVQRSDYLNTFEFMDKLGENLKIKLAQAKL
Compound,Potency,"activity change, negative = inhibition"
CC(C)Oc1ccc(NC(=O)c2cc3ccccc3o2)cc1,,44.4% (inactive)
Cn1c(O)c(C=NCCN2CCNCC2)c(=O)n(C)c1=O,,3.83% (inactive)
O=C(Nc1ccc(Cl)cc1C(=O)c1ccccc1)c1cc(Cl)cc(Cl)c1,,-0.857% (inactive)
CCOCCc1c(O)[nH]c(=S)[nH]c1=O,,0% (inactive)
CC(C)(C)c1ccc(S(=O)(=O)Nc2ccc(O)c(Sc3nc4ccccc4s3)c2)cc1,39.8 µM (active),
